# Potency and affinity values are given separately.
# System: Escherichia coli
# Conditions: Concentration 20 uM; ASSAY_TEST Inhibition of Bacterial Growth; detection method Absorption (OD600); MEDIA CAMHB; plate type 384well; NBS; CORNING #3640; time 18 hr
row,Structure (SMILES),Inhibition
1,Cl.Cn1c(NCCN(CCO)CCCc2ccc([N+](=O)[O-])cc2)cc(=O)n(C)c1=O,3.31%
2,Cl.O=C1[C@H]2CCCC[C@H]2C(=O)N1CCCCN1CCN(c2nsc3ccccc23)CC1,0.37%
3,CCOC(=O)[C@H](CCc1ccccc1)N[C@@H](C)C(=O)N1Cc2ccccc2C[C@H]1C(=O)O.Cl [QUINAPRIL HYDROCHLORIDE],4.26%
4,CCC1=C(C)CN(C(=O)NCCc2ccc(S(=O)(=O)NC(=O)N[C@H]3CC[C@H](C)CC3)cc2)C1=O [GLIMEPIRIDE],1.16%
5,OC[C@H]1O[C@@H](Oc2cc(O)cc(/C=C/c3ccc(O)cc3)c2)[C@H](O)[C@@H](O)[C@@H]1O [PICEID],8.13%
6,COCCOC(=O)C1=C(C)NC(C)=C(C(=O)OC(C)C)C1c1cccc([N+](=O)[O-])c1 (centres undefined) [NIMODIPINE],4.2%
7,O=C1[C@H](CC[C@H](O)c2ccc(F)cc2)[C@@H](c2ccc(O)cc2)N1c1ccc(F)cc1 [EZETIMIBE],-0.7%
8,Cc1cccc(Nc2ccncc2S(=O)(=O)NC(=O)NC(C)C)c1 [TORSEMIDE],6.8%
9,O=C1N[C@H](C(=O)O)CS1 [PROCYSTEINE],6.28%
10,CC(C)[C@H](N)C(=O)OCCOCn1cnc2c(=O)nc(N)[nH]c21.Cl [VALACYCLOVIR HYDROCHLORIDE],2.88%
11,CCC(CO)NCCNC(CC)CO (centres undefined),2.87%
12,Cc1cccc(C)c1NC(=O)C1CCCCN1C.Cl (centres undefined) [MEPIVACAINE HYDROCHLORIDE],6.74%
13,CCCN(CCC)S(=O)(=O)c1ccc(C(=O)O)cc1 [PROBENECID],1.2%
14,CC(CN1c2ccccc2Sc2ccccc21)N(C)C.Cl (centres undefined) [PROMETHAZINE HYDROCHLORIDE],1.25%
